The list is not random: actives were taken first. Their share in the collection is about 10%.
CCT modulator: changes cytosolic chaperonin activity. purified chaperonin ATPase assay, HTRF ADP detection, 30 min. activity change, % (test concentration not listed), hits read low. hit rate 0.3% among 360,000. AID 651819; in the data active means activity change below about -30%
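We incubate TRiC, 40 or 20 nM final, with library compounds at 76 uM and 10 uM ATP for 30 min at 37 °C. ADP formed is detected with Transcreener HTRF reagents after 30 min at room temperature.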
MmCpn inh: inhibitors of Methanococcus maripaludis chaperonin TRiC (MmCpn); Potency, µM (doses to about 76.9 µM), inactives show top-dose activity, negative = inhibition, hits mostly inhibitors; hit rate 0.031% among 330,000; purified Mm-Cpn ATPase, ADP Transcreener TR-FRET; further: potency means the concentration at half of the fitted maximal effect; nearly all actives have a fitted effect of over 80% in size
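Quantitative HTS used 25 nM Mm-CPN and 10 uM ATP in magnesium/KCl Tris buffer, pH 7.4, with 1 mM DTT. Hydrolysis ran 30 min at 37°C; ADP was read by HTRF.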
Sfp PPTase inh: blocks B. subtilis Sfp PPTase activity | Q9F4F7 | Biochemical Sfp PPTase activity, qHTS | Potency, µM, for the others: largest response in the series, negative = inhibition, most hits filed as inhibitors | hit rate 3.5% among 310,000;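 further: the enzyme is Sfp with the accession as filed and its product quenches rhodamine fluorescence; potency means the concentration at half of the fitted maximal effect; 0% = enzyme reaction without inhibitor and -100% = no enzyme wells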
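Compounds were incubated with enzyme (final 15 nM) for 15 min at room temperature before substrate addition started the reaction. Fluorescence at 525 nm excitation, 598 nm emission was recorded immediately and after 30 minutes.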
G9a block: blocks human histone lysine methyltransferase G9a; Q96KQ7; G9a H3K9 monomethylation, AlphaScreen, 2 h; Potency, µM (doses to about 102 µM), for the others: at the highest dose activity, negative = inhibition, usual class: inhibitors; hit rate 8.8% among 350,000; AID 504332; further: potency means the concentration at half of the fitted maximal effect; nearly all actives have a fitted effect of over 75% in size
Target sequence (Q96KQ7 913-1193 limits assumed): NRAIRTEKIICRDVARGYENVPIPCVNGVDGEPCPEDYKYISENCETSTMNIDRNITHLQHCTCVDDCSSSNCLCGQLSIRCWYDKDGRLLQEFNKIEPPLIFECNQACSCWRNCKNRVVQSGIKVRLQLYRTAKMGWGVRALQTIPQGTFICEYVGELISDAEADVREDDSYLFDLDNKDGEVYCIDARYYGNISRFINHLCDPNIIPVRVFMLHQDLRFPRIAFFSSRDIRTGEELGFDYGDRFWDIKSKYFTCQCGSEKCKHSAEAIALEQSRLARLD
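G9a (20 nM) preincubated 15 min RT with compounds, then 500 nM biotinylated H3K9 peptide and 20 uM SAM added; 2 h RT reaction. Monomethyl-H3K9 product detected by AlphaScreen with anti-H3K9me1 antibody, streptavidin donor and anti-rabbit IgG acceptor beads.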
VDR inh: vitamin D3 receptor (human) inhibition; P11473; VDR-SRC2-3 peptide fluorescence polarization, 2 h; Potency, µM, for inactives: max response, negative = inhibition, most hits filed as inhibitors; hit rate 0.93% among 400,000; AID 504847; further: potency means the concentration at half of the fitted maximal effect
Target sequence (P11473 whole entry, looked up): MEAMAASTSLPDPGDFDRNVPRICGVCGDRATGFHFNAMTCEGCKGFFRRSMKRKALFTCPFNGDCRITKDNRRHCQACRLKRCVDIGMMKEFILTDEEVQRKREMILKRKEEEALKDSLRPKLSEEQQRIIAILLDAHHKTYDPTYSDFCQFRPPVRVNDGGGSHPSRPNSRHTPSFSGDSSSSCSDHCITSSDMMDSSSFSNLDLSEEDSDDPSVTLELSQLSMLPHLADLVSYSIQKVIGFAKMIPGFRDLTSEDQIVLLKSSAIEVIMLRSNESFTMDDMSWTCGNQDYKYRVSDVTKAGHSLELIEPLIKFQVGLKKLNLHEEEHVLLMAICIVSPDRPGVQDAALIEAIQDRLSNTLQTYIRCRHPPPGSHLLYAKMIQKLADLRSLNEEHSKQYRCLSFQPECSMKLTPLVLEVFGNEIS
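Inhibition of the VDR/SRC2-3 peptide interaction is quantified by fluorescence polarization. Compounds (23 nl, pintool) incubate with the reagents for 2 hours at ambient room temperature.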
PLK1 PBD block: blocks phosphopeptide binding to human PLK1 polo-box domain | Plk1 PBD binding of FITC phosphopeptide, fluorescence polarization | Potency, µM, inactives show max response, negative = inhibition, most hits filed as inhibitors | AID 720504 | hit rate 2.8% among 360,000 | P53350; further: potency means the concentration at half of the fitted maximal effect; series mostly up to about 57 µM; nearly all actives have a fitted effect of over 65% in size
Numbers without * were called inactive; ? = inconclusive; / = no result shown; [ ] = another dose, or the depositor's remark. Unless noted, the call rests on the fitted dose curve; in most records, active means well fitted curve in the direction sought with a large enough effect; inconclusive means small, poorly fitted or top-dose-only effect, or another doubt; inactive means no such curve, though single readings can be large; an effect the other way counts as inactive or inconclusive. Unless noted, on the % scale 0 is the no-effect control and ±100 the full control effect.

SMILES	CCT modulator	MmCpn inh	Sfp PPTase inh	G9a block	VDR inh	PLK1 PBD block
CCOC(=O)N1CCN(C(=O)c2ccc3c(=O)n(Cc4ccccc4OC)c(=S)[nH]c3c2)CC1	-0.1	-5.8%	-3.7%	-12.8%	-11.6%	-3.5%
NC1=NC(=O)/C(=C/c2cn(Cc3ccccc3)c3ccccc23)S1	-0.3	-1.0%	?	50.1µM*	?	-16.2%
Cc1ccc(N2CC(c3nnc(NC(=O)c4ccco4)s3)CC2=O)cc1C (stereo unspecified)	/	/	/	?	10.0%	/
O=C1CSC(c2ccc([N+](=O)[O-])cc2)N1CCN1CCCCC1 (stereo unspecified)	-1.5	1.3%	-3.3%	-28.4%	-14.4%	-8.9%
CCCc1cc(=O)n2[nH]c(-c3cc(OC)c(OC)c(OC)c3)nc2n1	-1.6	-0.9%	10.3%	44.7µM*	-6.7%	-4.3%
CCCCc1nnc(NC(=O)CSc2nc(O)c(-c3ccccc3)c(=O)[nH]2)s1	0.1	0.5%	?	-0.9%	-15.4%	-12.3%
Cc1ccc(S(=O)(=O)N2CCCCC2)cc1NC(=O)CSCC(=O)O	-1.9	-1.2%	14.1%	50.1µM*	-8.0%	-19.6%
COc1cc(C(=O)NCc2nnc(SCC(=O)c3ccccc3)o2)cc(OC)c1OC	-2.7	0.3%	-1.5%	39.8µM*	-29.9%	?
COc1ccc(C=C(C#N)C(=O)c2ccccc2)cc1	0.1	/	/	/	/	6.7µM*
CC(=O)c1ccc(NC(=O)c2noc3c2CSc2ccccc2-3)cc1	/	/	/	-31.5%[59 µM]	1.5%	/
O=C(CC1C(=O)NCCN1CC1CCCCC1)NCc1ccc(F)cc1F (stereo unspecified)	-1.6	-1.0%	4.8%	/	-16.2%	-12.9%
CN(CCC#N)C(=O)COC(=O)c1cccnc1Nc1ccccc1F	-0.2	-2.7%	9.1%	-1.8%	-10.8%	26.7µM*
COc1cccc2c1C(=O)c1ccc3ccccc3c1C2=O	-1.6	-1.2%	-5.7%	39.8µM*	-2.7%	-16.4%
CC(Cc1c[nH]c2ccccc12)C(=O)NCc1ccco1 (stereo unspecified)	-0.3	0.8%	8.6%	31.6µM*	-0.9%	?
CC(=O)NCCNc1ncnc2ccc(-c3ccc(C(=O)N(C)C)cc3)cc12	/	/	-6.2%	/	4.7%	/
Cc1cccc(C(=O)NC2C(=O)NNC2c2ccc(Cl)cc2)c1 (stereo unspecified)	-2.5	-2.1%	-11.5%	15.8µM*	?	-26.7%
CCC(=O)N1c2ccccc2CC1C(=O)NCc1cccc(OC)c1OC (stereo unspecified)	/	/	/	-3.3%[12.7 µM]	7.4%	/
CC(C)NC(=O)c1ccc2c(=O)n(C3CCCC3)c(=S)[nH]c2c1	-0.2	-3.4%	-2.8%	24.4%[59 µM]	-11.7%	1.2%
Cc1ccc2cc(C)c3nnc(SCC(=O)c4cccs4)n3c2c1C	2.0	-7.8%	-20.8%	35.5µM*	-10.0%	-11.3%
CN1CCN(c2ncc3c(n2)CCN(Cc2cc(Br)cs2)C3)CC1	/	/	/	?	12.1%	/
CCCCC#CC1C=CC(Oc2ccc(C(=O)OC)cc2)C(COC(=O)OCC)O1 (stereo unspecified)	/	/	7.3%	/	/	/
NC(=O)C1CCCN(C(=O)c2ccc3c(c2)NC(=O)CS3)C1 (stereo unspecified)	-1.6	1.0%	/	-9.8%[12.7 µM]	-7.9%	3.5%
CC1CN(CCOc2ccccc2-c2ccccc2)CC(C)O1 (stereo unspecified)	1.4	1.8%	-51.5%	14.1µM*	-8.1%	-3.1%
COc1ccc(C2=NN(C(N)=S)C(c3ccco3)C2)cc1 (stereo unspecified)	-3.7	-9.9%	11.2µM*	22.4µM*	5.4%	-9.5%
COC(=O)c1ccc(C2C(C(=O)c3cc4ccccc4o3)=C(O)C(=O)N2c2cc(C)on2)cc1 (stereo unspecified)	-12.8	-9.1%	-6.6%	44.7µM*	-13.2%	?
SMILES	CCT modulator	MmCpn inh	Sfp PPTase inh	G9a block	VDR inh	PLK1 PBD block
CCOC(=O)C1=C(O)C(=O)C(C(=O)OCC)C1 (stereo unspecified)	-2.2	/	/	/	-13.8%	0.9%
O=C(Nc1cc(=O)[nH]c2ncnn12)c1ccc(Cl)cc1Cl	-1.2	-0.7%	6.0%	8.91µM*	4.1%	-4.6%
CC(C)Cn1c(C23CC4CC(CC(C4)C2)C3)n[nH]c1=S	1.5	0.0%	?	3.16µM*	-20.7%	2.3%
Cc1ccc(NS(=O)(=O)c2ccc3[nH]c4c(c3c2)CCCC4)cc1N(C)C	/	/	/	?	6.2%	/
Cc1ccc(NC(=O)c2ccc(NC(=O)N3CCSc4nc(C)cc(C)c43)cc2)c(Cl)c1	/	/	/	-34.3%[59 µM]	3.1%	/
CC(C)[C@@H](CC(=O)N[C@@H]1CCNC[C@H]1C(=O)N[C@H](CC(=O)N[C@@H](CCC(=O)O)CC(=O)O)Cc1ccccc1)NC(=O)C[C@H](Cc1c[nH]c2ccccc12)NC(=O)[C@@H]1CNCC[C@H]1N	/	/	-22.3%	/	8.8%	/
CCCCCC#CC[C@@H](O)/C=C/C=C/C=C\[C@@H](O)CCCC(=O)O	/	/	0.3%	/	-7.9%	/
Oc1ccc2ccccc2c1C=Nc1ccccc1-c1nc2ccccc2[nH]1	0.5	-3.8%	4.4%	7.08µM*	-10.0%	?
O=C(O)c1cc2n(n1)C(C(F)(F)F)CC(C1CC1)N2 (stereo unspecified)	-2.3	1.0%	1.9%	5.4%	?	23.8µM*
O=C(COC(=O)/C=C/c1cccc(F)c1)Nc1ncccn1	-5.3	-4.9%	-0.6%	70.8µM*	-11.7%	-8.5%
O=C(C[n+]1cccc(C(=O)Nc2ccccc2)c1)c1ccc(Cl)cc1	-0.4	/	/	/	/	-4.9%
Clc1cccc(N2CCN(c3nc4ccccc4c4nc(-c5cccnc5)nn34)CC2)c1	/	/	/	3.8%[59 µM]	2.1%	/
Clc1ccc(OCCCn2ccnc2)c(Br)c1	-2.7	0.2%	-19.4%	3.55µM*	?	-4.6%
COc1ccc(C)cc1NC(=O)/C=C/c1ccc(OC)c(S(=O)(=O)N2CCOCC2)c1	-0.7	-0.4%	/	?	0.8%	-7.7%
CC1CCN(C(=O)CN2c3ccc(Br)cc3-c3ccccc3S2(=O)=O)CC1	/	/	/	0.1%[59 µM]	23.3%	/
CCCC(c1nnnn1CC1CCCO1)N1CCN(c2ccccc2)CC1 (stereo unspecified)	-0.9	-3.4%	-0.5%	56.2µM*	13.2%	-0.7%
COc1ccc(/C=N/NC2=NCCCCC2)cc1	0.6	0.3%	-2.7%	28.2µM*	13.3%	-0.6%
COc1ccc(S(=O)(=O)/N=C2/NC(=O)/C(=C/c3ccco3)S2)cc1	-0.7	-1.0%	-15.5%	?	1.0%	-27.2%
O=C(N=C1SC2CS(=O)(=O)CC2N1c1ccccc1)C1CC1 (stereo unspecified)	-17.8	0.2%	15.8%	/	-16.0%	3.6%
COc1ccc(-c2noc(-c3cccnc3NCc3ccco3)n2)cc1	/	/	/	?	16.9%	/
CCOc1ccc(Oc2nc(NCC(C)C)nc(N3CCOCC3)n2)nn1	/	/	/	16.7%[59 µM]	5.9%	/
Cc1ccc(S(=O)(=O)N(CC(=O)Nc2c(C)cccc2C)c2cccc(Cl)c2)cc1	/	/	/	-2.9%[59 µM]	5.5%	/
O=C(CCN1C(=O)COc2ccccc21)NCc1cccs1	-0.1	-0.8%	12.9%	-3.6%[0.501 µM]	-7.2%	23.8µM*
CCCC(=O)NCC(c1ccc2c(c1)OCO2)N1CCOCC1 (stereo unspecified)	/	/	/	-10.2%[59 µM]	19.1%	/

Bioassay records from PubChem BioAssay.
